{"source": "ChEMBL document CHEMBL3988442", "about": "“University of Dundee, Small-Polar-MMV Screening Library” (2021)", "note": "The whole screen tested about 48,000 compounds, of which about 13,000 (27%) showed an effect of 50% or more. The list shows a part of the results."}
{"tested_on": "Wolbachia pipientis", "assay": "Anti-Wolbachia Cell-Based Screen", "format": "functional", "parameters": "scale not given: in the data most compounds retested in dose-response had high values", "details": "5 µM", "units": {"Percent Effect": "%"}}
{"smiles": "Cc1cc(F)c(C(C(=O)O)N2CCN(Cc3ccccn3)CC2)cc1Cl", "note": "(centres undefined)", "Percent Effect": 7.172}
{"smiles": "Cc1ccccc1N1CC2(CCN(Cc3nccn3C)C2)CC1=O.O=C(O)C(F)(F)F", "note": "(centres undefined)", "Percent Effect": 12.68}
{"smiles": "COc1ccc(OC)c(CN(C(=O)c2ccc(C)[nH]c2=O)C2CC2)c1", "Percent Effect": -3.072}
{"smiles": "Cn1cc(C(=O)NCC2CCN(C(=O)NC3CC3)CC2)cn1", "Percent Effect": 82.18}
{"smiles": "COc1nn(C)c2c1CCCN(C(=O)c1cscn1)C2", "Percent Effect": 93.39}
{"smiles": "Cc1occc1C(=O)N1C[C@@H]2[C@@H](C1)OCC(=O)N2Cc1cccnc1.O=C(O)C(F)(F)F", "Percent Effect": -5.789}
{"smiles": "Cc1cc(-c2cnn(CCNC(=O)c3cccnc3)c2C2CC2)on1.Cl", "Percent Effect": -6.458}
{"smiles": "Cc1nnc([C@@H]2CC[C@@H]3[C@@H](CCN3C3CCC3)O2)o1", "Percent Effect": 107.1}
{"smiles": "Cn1cc(C2CCCN2C(=O)Cc2n[nH]c3ccccc23)cn1", "note": "(centres undefined)", "Percent Effect": -7.231}
{"smiles": "O=C(CCCOc1ccccc1Cl)N1CCCC(n2cncn2)C1", "note": "(centres undefined)", "Percent Effect": 20.25}
{"smiles": "COC[C@@]12CC[C@@H](N3CCOCC3)C[C@H]1CCN(c1ncccc1C)C2", "Percent Effect": -3.262}
{"smiles": "CC(Cc1cncs1)Nc1ncnc2cccc(F)c12", "note": "(centres undefined)", "Percent Effect": -13.2}
{"smiles": "CCN(CC)C(=O)[C@@H]1C[C@H](N)CN1c1noc(-c2ccccc2)n1", "Percent Effect": 2.719}
{"smiles": "CCn1cc(CN2CCN(Cc3cc(C)cc(C)c3)C(=O)C2)cc1C#N", "Percent Effect": -8.463}
{"smiles": "CC(C)Cc1noc(CNc2ccccc2CC(=O)N(C)C)n1", "Percent Effect": 7.405}
{"smiles": "CC(C)c1noc(C[S+]([O-])CC(=O)Nc2cc(F)ccc2F)n1", "note": "(centres undefined)", "Percent Effect": -11.5}
{"smiles": "COc1ccc(C2CCN(CCCC#N)CC2)cc1", "Percent Effect": 4.999}
{"smiles": "CCNc1nc(-c2cccnc2)c(-c2ccnc(N3CCOCC3)n2)s1", "Percent Effect": 59.36}
{"smiles": "COc1ccc(CCC2CCCCN2)cc1OC", "note": "(centres undefined)", "Percent Effect": 89.4}
{"smiles": "CC(NC(=O)Nc1nccs1)c1ccncc1", "note": "(centres undefined)", "Percent Effect": -0.7222}
{"smiles": "COc1ccc(OCCN(C)C(=O)c2ccc(OC)cc2O)cc1", "Percent Effect": 93.52}
{"smiles": "O=C(N[C@@H]1CN(Cc2ccoc2)[C@@H]2CCCO[C@@H]21)C1CC1.O=C(O)C(F)(F)F", "Percent Effect": 105.3}
{"smiles": "CCN(C(=O)CN(Cc1cccc(O)c1)C1CCC(O)CC1)C1CC1", "note": "(centres undefined)", "Percent Effect": 5.971}
{"smiles": "Cn1c(C2CC2)nc2cc(NC(=O)C3CCOC3)ccc21", "note": "(centres undefined)", "Percent Effect": -8.416}
{"smiles": "CCc1nnc2n1CCN(c1nc(C)cc(N(C)C)n1)C2", "Percent Effect": 1.842}
{"smiles": "CCN(CC)S(=O)(=O)c1ccc(NC(=O)C(C)(C)C)cc1", "Percent Effect": -6.648}
{"smiles": "NCCc1c(-c2ccc(F)cc2)[nH][nH]c1=O", "Percent Effect": 105.4}
{"smiles": "CCN(CC1CCOC1)C(=O)c1nc(-c2ccco2)sc1C", "note": "(centres undefined)", "Percent Effect": 14.29}
{"smiles": "O=C1NC(c2ccccc2)=N[C@@]12CC[C@@H]1CN(Cc3ccncc3)C[C@@H]12", "Percent Effect": -3.809}
{"smiles": "CCC(C)C(=O)NCc1ccc(-n2cncn2)nc1", "note": "(centres undefined)", "Percent Effect": -5.498}
{"smiles": "O=C(NCc1ccncc1)N1CCSCC1CCO", "note": "(centres undefined)", "Percent Effect": -7.144}
{"smiles": "CC(=O)N1C[C@@H](c2ccsc2)[C@@H]2CN(Cc3ccccc3C)CC[C@@H]21", "Percent Effect": 115.6}
{"smiles": "OC(COc1ccccc1)CN1CCC(c2ccn[nH]2)CC1", "note": "(centres undefined)", "Percent Effect": 2.003}
{"smiles": "Cn1ccc2c(C(=O)NCCCN3CCCC3)cccc21", "Percent Effect": 7.133}
{"smiles": "CN(C)C(=O)CNC(=O)c1cc2c(s1)CCN2S(C)(=O)=O", "Percent Effect": 110.9}
{"smiles": "Cc1ccc2cc(C(=O)N3CCC(O)(C(F)(F)F)CC3)ccc2n1", "Percent Effect": 14.37}
{"smiles": "Cc1ccc(CNC(=O)CNCC2CCN(CCO)CC2)s1", "Percent Effect": 0.4784}
{"smiles": "COCc1ncc(CN(CCN(C)C)Cc2ccc(C)s2)cn1", "Percent Effect": -7.942}
{"smiles": "COc1ccc(CN(C)Cc2cccc(C#N)c2)c(OC)c1", "Percent Effect": 0.7087}
{"smiles": "COCc1cccc(CNCc2c(C)nn(C)c2N(C)C)c1", "Percent Effect": -4.219}
{"smiles": "Cc1ccccc1-c1cc(NC(=O)NC2CC2)n(CCO)n1", "Percent Effect": -65.06}
{"smiles": "COCCN1C[C@H]2[C@@H](C1)N(C(=O)c1cccs1)CC[C@H]2OC", "Percent Effect": -4.854}
{"smiles": "CC(c1ccco1)N(C(=O)CNc1ccc(C#N)cc1)C1CC1", "note": "(centres undefined)", "Percent Effect": -9.874}
{"smiles": "CC(C)NC(=O)CN(C)C1CCN(c2ccc(Cl)cn2)CC1", "Percent Effect": -2.588}
{"smiles": "CN(C)CCOCc1nnc2n1CCN(Cc1ccco1)CC2.O=C(O)C(F)(F)F.O=C(O)C(F)(F)F", "Percent Effect": 99.11}
{"smiles": "CCOC(=O)NCC(=O)Nc1nc2ccccc2n1C(C)(C)C", "Percent Effect": 17.02}
{"smiles": "CCOc1ccccc1CC(=O)N1C[C@@H](C(=O)O)[C@H](C2CC2)C1", "Percent Effect": 111.1}
{"smiles": "O=C(COCC1CC1)Nc1cc(-c2ccc(Br)s2)n[nH]1", "Percent Effect": -5.562}
{"smiles": "CCOc1ccccc1CNC(=O)N1CCC(n2cncn2)CC1", "Percent Effect": 121.4}
